Screening data (PubChem)
An excerpt weighted towards active compounds, which were near 11% of everything screened.
Tau fibril FP: tau fibrillization inhibition (FP) | K18 P301L tau heparin fibrillization, Alexa594 FP, 6 h | Potency, µM (series often up to 57.7 µM), without a hit: at the top dose activity, negative = inhibition, hits mostly inhibitors | 0.39% of 280,000 active | AID 1468; also: potency is read from the fitted curve at half-maximal effect; nearly all actives have a fitted effect of over 55% in size
Target sequence (P10636 561-689 P618L limits assumed): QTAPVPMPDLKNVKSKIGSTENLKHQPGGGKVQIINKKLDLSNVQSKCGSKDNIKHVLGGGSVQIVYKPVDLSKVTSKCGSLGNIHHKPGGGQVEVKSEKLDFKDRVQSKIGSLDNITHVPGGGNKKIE
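K18 P301L tau (15 uM unlabeled/0.24 uM Alexa 594-labeled, final) + compound + heparin 20 uM final; 100 mM NaOAc pH 7; 6 hr 37 C; ThT 30 uM final added, 1 hr RT; FP ex 555/em 632 nm.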
Tau fluor counter: counter-screen for tau fibril formation inhibitors. 0.93% of 280,000 active. tau K18 P301L Alexa594 fluorescence, heparin fibrillization. Potency, µM (titrated, usually from 57.7 µM), for inactives: at the top dose activity change, negative = decrease; also: potency is read from the fitted curve at half-maximal effect; nearly all actives have a fitted effect of over 55% in size
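Human tau K18 P301L (15 uM unlabeled, 0.24 uM Alexa 594-labeled) in 100 mM sodium acetate pH 7 with 20 uM heparin, 6 hr at 37 C. ThT 30 uM added, 1 hr ambient; Alexa 594 FP and total fluorescence read at 555/632 nm.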
Tau fibril ThT: inhibitors of human tau fibril formation, thioflavin T binding; 2.1% of 270,000 active; AID 1460; recombinant tau K18 P301L (four-repeat tau fragment), heparin-induced fibrillization, ThT fluorescence; Potency, µM (titrated, usually from 57.4 µM), for inactives: at the highest dose activity, negative = inhibition, actives largely listed as inhibitors; also: potency is read from the fitted curve at half-maximal effect; nearly all actives have a fitted effect of over 55% in size
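Heparin-induced (20 uM) aggregation of recombinant human K18 P301L tau, 15 uM unlabeled with 0.24 uM labeled, pH 7 acetate buffer, 6 hr at 37 C with compound. Fibrils quantified by 30 uM ThT fluorescence after 1 hr ambient incubation.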
Sfp inh: Sfp phosphopantetheinyl transferase inhibition; Potency, µM, for the others: largest response in the series, negative = inhibition, actives largely listed as inhibitors; Q9F4F7; 3.5% of 310,000 active; AID 1490; Biochemical Sfp PPTase activity, qHTS;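 also: the enzyme is Sfp with the accession as filed and its product quenches rhodamine fluorescence; potency is read from the fitted curve at half-maximal effect; 0% = enzyme reaction without inhibitor and -100% = no enzyme wells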
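With Hepes-Na pH 7.6 buffer containing 10 mM MgCl2, Sfp (15 nM) modified BHQ-2-YbbR (12.5 uM) using rhodamine-CoA (5 uM). Two reads 30 minutes apart at 525/598 nm yielded each well's rate.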
G9a inh: blocks human histone lysine methyltransferase G9a | 8.8% of 350,000 active | G9a H3K9 monomethylation, AlphaScreen, 2 h | Potency, µM (doses to about 102 µM), inactives show at the highest dose activity, negative = inhibition, hits mostly inhibitors | Q96KQ7; also: potency is read from the fitted curve at half-maximal effect; nearly all actives have a fitted effect of over 75% in size
Target sequence (Q96KQ7 913-1193 limits assumed): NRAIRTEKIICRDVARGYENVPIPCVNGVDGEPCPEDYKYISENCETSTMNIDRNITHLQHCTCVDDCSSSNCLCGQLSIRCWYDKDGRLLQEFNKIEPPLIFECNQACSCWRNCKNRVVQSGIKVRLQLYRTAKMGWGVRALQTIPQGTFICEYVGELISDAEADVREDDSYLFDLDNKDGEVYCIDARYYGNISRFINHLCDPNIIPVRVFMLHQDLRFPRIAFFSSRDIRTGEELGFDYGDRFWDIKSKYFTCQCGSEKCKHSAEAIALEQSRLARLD
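Quantitative HTS format: methyltransferase activity on a biotin-tagged H3K9 peptide is measured by AlphaScreen, using a rabbit anti-monomethyl-H3K9 antibody with streptavidin donor and anti-IgG acceptor beads. Final levels are 20 nM enzyme, 500 nM peptide, 20 uM SAM; 2 h RT.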
Coupling enz: coupling enzyme interference in Giardia aldolase counter-screen | activity change, negative = inhibition, % at 58.2 µM, hits read low | coupling enzyme system counterscreen, AmpLite Red fluorescence | 0.67% of 290,000 active; in the data active = activity change below about -30%
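Counterscreen of the coupled detection system alone, without aldolase: glyceraldehyde-3-phosphate coupling enzymes plus AmpLite Red readout. Compounds at 57.5 uM final, 10 min RT preincubation, 20 min RT reaction, fluorescence 525/598 nm.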
* = called active by the depositor; [ ] = dose if it differs, or a comment. Unless noted, calls follow the shape of the dose curve; as a rule, active = well fitted curve in the direction sought with a large enough effect; inconclusive = small, poorly fitted or top-dose-only effect, or another doubt; inactive = no such curve, though single readings can be large; an effect the other way counts as inactive or inconclusive. Unless noted, % is scaled to controls: 0 for no effect and ±100 for the full control effect.

Results for C/C(CC1CC(C)(C)OC1=O)=N\NC(N)=S (centres undefined) ?
Tau fibril FP: -3%; Tau fluor counter: -3%; Tau fibril ThT: -4%; Sfp inh: 35µM*; G9a inh: 32µM*; Coupling enz: -1

How did Cc1ccccc1OCC(=O)Nc1ccccc1-c1ccccc1NC(=O)COc1ccccc1C do in these assays?
Tau fibril FP: -9%; Tau fluor counter: -11%; Tau fibril ThT: -17%; Sfp inh: 4%; G9a inh: 50µM*; Coupling enz: 2

How did CCCCOc1ccc(C(=O)Nc2onc3c2CCCC3)cc1 do in these assays?
Tau fibril FP: -8%; Tau fluor counter: -23%; Tau fibril ThT: inconclusive; G9a inh: 1%[59 µM]

How did CCNC(=S)N(Cc1ccco1)Cc1cc2cc(OCC)ccc2[nH]c1=O do in these assays?
Tau fibril FP: -7%; Tau fluor counter: -15%; Tau fibril ThT: -7%; Sfp inh: 10µM*; G9a inh: 45µM*; Coupling enz: 1

How did Cc1ccc(CCNC(=O)c2c[nH]c3ccc(S(=O)(=O)Nc4cccc(C(F)(F)F)c4)cc3c2=O)cc1 do in these assays?
Tau fibril FP: 7.9µM*; Tau fluor counter: inconclusive; Tau fibril ThT: inconclusive; G9a inh: 4%[59 µM]

What do the screens show for `Cc1cc(=O)[nH]c(NN=C2CCC(C(C)(C)C)CC2)n1` (centres undefined)?
Tau fibril FP: 6%; Tau fluor counter: 2%; Tau fibril ThT: -10%; Sfp inh: 50µM*; G9a inh: 32µM*; Coupling enz: -3

What do the screens show for `COC(=O)c1cc(OC)c(OC)cc1NC(=S)Nc1cccc(C(C)=O)c1`?
Tau fibril FP: -9%; Tau fluor counter: -19%; Tau fibril ThT: -5%; Sfp inh: -16%; G9a inh: 10µM*; Coupling enz: 0

Results for O=C(CSc1nnc(NC(=O)c2ccccc2F)s1)NC1CC1 ?
Sfp inh: 14%; G9a inh: 8%; Coupling enz: 1

Results for CC(=O)NC1=NC(=O)/C(=C/N2CCCCC2)S1 ?
Tau fibril FP: 1%; Tau fluor counter: 3%; Tau fibril ThT: -6%; Sfp inh: 18%; G9a inh: -5%[59 µM]; Coupling enz: -1

What do the screens show for `Cc1ccc(S(=O)(=O)N2CCN(C(=O)COC(=O)CCCOc3ccccc3)CC2)c(C)c1`?
G9a inh: -14%[12.7 µM]

Results for CCOC(=O)/C(=C/c1c[nH]c2ccccc12)NC(C)=O ?
Tau fibril FP: -5%; Tau fluor counter: -9%; Tau fibril ThT: inconclusive; Sfp inh: 5%; G9a inh: 21%; Coupling enz: 1

How did Cc1cccc(-c2nc(S(=O)(=O)c3ccccc3)c(N3CCOCC3)o2)c1 do in these assays?
Sfp inh: -3%; G9a inh: inconclusive; Coupling enz: 0

What do the screens show for `CC(C)N1C(=O)CC(Nc2ccc(N3CCOCC3)cc2)C1=O` (centres undefined)?
Tau fibril FP: -9%; Tau fluor counter: -7%; Tau fibril ThT: inconclusive; Sfp inh: 6%; G9a inh: inconclusive; Coupling enz: 0

Results for COc1cc(C(C)=O)ccc1OCCN1CCC(Cc2ccccc2)CC1 ?
Tau fibril FP: -4%; Tau fluor counter: 0%; Tau fibril ThT: 0%; Sfp inh: -25%; G9a inh: inconclusive; Coupling enz: 1

What do the screens show for `COc1ccc(C2/C=C\CN(C(=O)C3CCCC3)[C@H](Cc3ccccc3)C(=O)N2Cc2ccc(F)cc2)cc1` (some centres undefined)?
Tau fibril FP: 7%; Tau fluor counter: 15%; Tau fibril ThT: 2%; Sfp inh: 3%; G9a inh: 5%[59 µM]; Coupling enz: -2

Results for c1ccc(-c2csc(NC3CCCCC3)n2)cc1 ?
Sfp inh: -8%; G9a inh: 50µM*; Coupling enz: -2

How did CC1=CC(C)=Nc2ccccc2N1 do in these assays?
Tau fibril FP: -13%; Tau fluor counter: -13%; Tau fibril ThT: -22%; Sfp inh: -6%; G9a inh: 40µM*; Coupling enz: -4

Results for COc1cc(/C=C2\SC(N)=NC2=O)ccc1OCC(=O)Nc1ccc(C)cc1 ?
Tau fibril FP: inconclusive; Tau fluor counter: -22%; Tau fibril ThT: inconclusive; Sfp inh: -4%; G9a inh: -4%[59 µM]; Coupling enz: 1

What do the screens show for `CC1CCN(C(=S)NC(=O)c2cccs2)CC1`?
Tau fibril FP: -3%; Tau fluor counter: -7%; Tau fibril ThT: -8%; Sfp inh: 5%; G9a inh: 45µM*; Coupling enz: -1

Results for O=[N+]([O-])c1ccc(CN2CCN(Cc3c[nH]c4ccccc34)CC2)cc1 ?
Tau fibril FP: 2%; Tau fluor counter: -10%; Tau fibril ThT: -7%; Sfp inh: inconclusive; G9a inh: 8.9µM*; Coupling enz: -1

How did CCSc1nnc2n1C(C)(C)Cc1ccccc1-2 do in these assays?
Tau fibril FP: -14%; Tau fluor counter: -5%; Tau fibril ThT: -4%; Sfp inh: 1%; G9a inh: -45%[59 µM]; Coupling enz: 4

How did O=C(NCCc1ccc(F)cc1)C(=O)NCC(c1ccc2c(c1)OCO2)N1CCOCC1 (centres undefined) do in these assays?
Tau fibril FP: 1%; Tau fluor counter: 9%; Tau fibril ThT: 13%; G9a inh: -18%[59 µM]

What do the screens show for `CSc1nnc(NC(=O)c2nc(S(=O)(=O)Cc3cccc(C)c3)ncc2Cl)s1`?
Sfp inh: -15%; G9a inh: 4.5µM*

How did CCN(CC)CCCNC(=O)c1ccc2c(c1)NC(=O)C(CS(=O)(=O)Cc1cccc(Br)c1)N2 (centres undefined) do in these assays?
Tau fibril FP: -3%; Tau fluor counter: -16%; Tau fibril ThT: -16%; G9a inh: inconclusive

What do the screens show for `Cc1ccc(-n2nc(C(=O)N3CCN(c4ccc(F)cc4)CC3)c(=O)n(C)c2=O)cc1`?
Tau fibril FP: 7%; Tau fluor counter: -6%; Tau fibril ThT: -2%; G9a inh: -25%[59 µM]

How did COc1cccc2nc3cc(C)c(C)cc3nc12 do in these assays?
Tau fibril FP: inconclusive; Tau fluor counter: -27%; Tau fibril ThT: 22µM*; Sfp inh: inconclusive; G9a inh: -26%; Coupling enz: -39*

What do the screens show for `CC1CC(C)CN(S(=O)(=O)CCNC(=O)c2ccccc2)C1` (centres undefined)?
G9a inh: -31%

What do the screens show for `COc1ccc(-n2nc3cc(C)c(N)cc3n2)cc1Cl`?
Sfp inh: 79µM*; G9a inh: 0.71µM*; Coupling enz: -4
